Screening results: PubChem, several laboratories
FAS TE block: blocks the thioesterase domain of human fatty acid synthase | actives 0.67% (n = 360,000) | recombinant FAS-TE, OMFH fluorogenic substrate, fluorescence endpoint | P49327 | inhibition, % at 15 µM;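 active means compounds whose normalised, plate-corrected inhibition of enzyme fluorescence in the single-dose primary screen is 50% or more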;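 further: 0% = DMSO with enzyme and 100% = substrate without enzyme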
MPTP block: blocks calcium-induced mitochondrial swelling; isolated mouse mitochondria, Ca2+ swelling absorbance, 30 min; actives 1.4% (n = 360,000); AID 602449; inhibition, % at 10 µM;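 active means inhibition of 50% or more, scaled per plate between neutral and stimulator controls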;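 further: 0% = DMSO wells given calcium and 100% = 1 mM EGTA wells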
NR3A LBD binder: modulates the human NR3A ligand-binding domain; NR3A LBD differential scanning fluorimetry, Tm shift; 0% = protein alone, 100% = glycine-bound protein; Tm shift relative to glycine control, % at 25 µM; actives 2.5% (n = 340,000); AID 1259313;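 active means melting temperature shift of at least 10% of the positive control shift, at one fixed dose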
rCAG RNA binder: r(CAG) repeat RNA binding; TO-PRO-1 dye displacement fluorescence; inhibition, % at 3 µM; actives 1.3% (n = 370,000);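 active means inhibition above the plate cutoff, the mean of all test compounds on that plate plus 3 SD, cut at about 35% in these data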;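 further: 0% = DMSO alone and 100% = 100 µM mitoxantrone as full dye displacement; higher means more dye released from RNA so lower well fluorescence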
Myeloid diff 2: myeloid differentiation induction. ER-HoxA9 myeloid progenitors, lysozyme-GFP differentiation, flow cytometry. calls only at 10 µM. actives 1% (n = 360,000). AID 624256;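 active means normalized GFP-positive differentiation at or above the plate's own cutoff, the solvent-only control mean plus 3 SD; inconclusive means no clear call, values can overlap the other calls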;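 further: cells exposed to compound for four days before flow analysis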
* hit, by the source's call; i = inactive; ? = inconclusive; / = not tested or not shown; + = active, no number. Sampled rows, rich in hits. Any-hit rate of the full collection: about 5.7%.

SMILES | FAS TE block | MPTP block | NR3A LBD binder | rCAG RNA binder | Myeloid diff 2
CCOc1ccc(Cl)cc1S(=O)(=O)N1CCC(C(=O)NCc2ccco2)CC1 | 0 | 0 | -1 | -1 | i
C/C(=N\NC(=O)CNc1cccc(C(F)(F)F)c1)c1ccc(Br)cc1 | 3 | 0 | 18* | -1 | i
O=C1NC(=S)SC1=Cc1ccccc1C(=O)O | -7 | -2 | / | 2 | i
COc1ccc2oc(C)c(C(=O)c3ccccc3)c2c1 | 22 | 2 | -1 | -2 | i
Nc1[nH]n2c(=O)cc(-c3ccccc3)nc2c1N=Nc1ccccc1 | 3 | 4 | 16* | 13 | i
CCCOc1ccc(CNC(=S)Nc2ccccc2)cc1Cl | 15 | 44 | 18* | 1 | i
CCC(=O)N[C@H]1C=C[C@H](CC(=O)OC)O[C@@H]1CO | / | -2 | / | 1 | i
CN(/N=C/c1cc(Cl)ccc1O)C1=NS(=O)(=O)c2ccccc21 | -3 | 6 | 12* | 18 | /
COC(=O)C1=C(C)N(C)C(=NCc2ccccc2C(F)(F)F)NC1c1ccc(F)cc1 (stereo not given) | / | / | / | 5 | /
CC1=NN(C(=O)c2ccccc2)C(O)(c2ccc(Br)cc2)C1 (stereo not given) | 15 | 7 | 1 | 2 | i
CC(=O)NC(CC(C)C)C(=O)NC(Cc1ccccc1)C(=O)CCl (stereo not given) | 9 | 0 | 17* | 3 | /
COc1cc(/C=N/NC(=O)c2cccc([N+](=O)[O-])c2)ccc1OCc1ccc(C)cc1 | -4 | 4 | 17* | -2 | i
C#CCNC(=O)C[C@H]1C[C@@]2(C(=O)OC)C(=C[C@H](C(C)(C)C)O[C@@H]2C)N(CCC2=CCCCC2)C1=O | / | / | / | -1 | /
COc1cc(/C=C(\C#N)C(=O)NCC2CCCO2)ccc1OC(C)C (stereo not given) | -8 | -1 | 11* | -5 | i
OC(c1cc(C(F)(F)F)nc2c(Cl)cc(Cl)cc12)C1CCCCN1 (stereo not given) | -3 | 2 | -2 | 16 | i
CC(C)c1ccc(CN2CC(C(=O)Nc3ccccc3)CC2=O)cc1 (stereo not given) | 20 | 2 | 15* | -7 | i
CCOc1ccc2ccccc2c1C(=O)N1CCN(c2ccccc2)CC1 | 7 | -4 | 0 | -9 | +
CCOc1ccc(NC(=O)CSc2nc(C)c3c(c2C#N)CCCC3)cc1 | -4 | 13 | -9 | -1 | i
O=C(NCC1COc2ccccc2O1)C1CCN(S(=O)(=O)c2ccc(Cl)cc2)CC1 (stereo not given) | 15 | 1 | 3 | 1 | i
CC(C)(C)S(=O)(=O)N1C[C@H]2CC(=O)C=C2[C@@H]1CCO | / | / | / | 1 | /
CCOc1ccc(C(=O)NCCN2CCCCC2)c(OCC)c1 | 0 | 1 | -2 | -3 | i
Cc1ccc2nc(/C(C#N)=C/c3ccc(O)c(O)c3)[nH]c2c1 | 14 | 5 | 19* | 13 | +
Cc1cc(NC(=O)c2cc3ccccc3o2)ccc1NC(=O)c1ccccc1 | 22 | 0 | 16* | 1 | i
Cc1ncc(CO)c(/C=N/NC(=O)c2ccccc2Br)c1O | -9 | 1 | -2 | -1 | i
O=C(NCc1ccccc1)[C@H]1CCCN1C(=O)[C@H]1CCCN1C(=O)c1ccc(F)c(F)c1 | / | / | / | -1 | /
SMILES | FAS TE block | MPTP block | NR3A LBD binder | rCAG RNA binder | Myeloid diff 2
Cc1csc2c(N3CCCCC3)ncnc12 | -1 | 1 | 0 | -3 | i
CCN(CC(=O)Nc1c(C(=O)OC)[nH]c2ccc(Cl)cc12)c1ccc2c(c1)OCO2 | 22 | 0 | 1 | 9 | +
Oc1ccccc1-c1nnc(COc2ccc(Cl)cc2Cl)o1 | 9 | 1 | 1 | 5 | +
CC(C)(C)c1ccc(C(=O)NCC(=O)OCC(=O)Nc2nc(-c3ccc(F)cc3)cs2)cc1 | 12 | 4 | 10* | 5 | i
COc1cc(NC(=O)c2ccc3c(c2)OCCO3)ccc1NC(=O)c1ccccc1Cl | 16 | 1 | 29* | -2 | i
CCOC(=O)CSc1nc(N)c(C#N)c(-c2ccc(OCC)cc2)c1C#N | -10 | 0 | -35 | 3 | i
O=C(O)Cc1cn(-c2ccccc2)nc1-c1ccccc1 | -6 | 3 | -2 | -1 | i
CC(=O)OC[C@H]1O[C@H](C#Cc2ccc(C(C)(C)C)cc2)C=C[C@H]1OC(=O)Nc1ccccc1 | / | / | / | 7 | /
C[C@H]1COc2cc(Br)ccc2S(=O)(=O)N1Cc1cn(Cc2ccc(Br)cc2)nn1 | / | / | / | 4 | /
CCN(CC)CCOc1ccc(Br)cc1 | -5 | -2 | -1 | -3 | i
Cc1ccc(N2C(=O)/C(=C/c3cccnc3)SC2=S)cc1 | -6 | -1 | -1 | 1 | i
O=C1NC(=Nc2ccccc2)S/C1=C\c1ccccc1 | 0 | 4 | -2 | -1 | i
CC1CN(c2ccc([N+](=O)[O-])cc2Cl)CCN1S(C)(=O)=O (stereo not given) | 7 | 0 | 1 | 0 | i
Cc1cc(Cl)c(C)c(S(=O)(=O)N2CCN(CC(=O)N3CCOCC3)CC2)c1Cl | 0 | 0 | -1 | 6 | +
O=C(CNC(=O)c1ccco1)OCC(=O)c1cccc2ccccc12 | -2 | -4 | 0 | 0 | i
COC(=O)c1cc2c(c3c4ccccc4n(S(=O)(=O)c4ccc(C)cc4)c13)C(=O)N(CC(C)C)C2 | / | / | / | 19 | /
CSc1nsc(/C=C/Nc2ccc(C)c(C)c2)c1C#N | 9 | 25 | 3 | 27 | i
C#CCn1c(=NC(=O)c2cc(Cl)sc2Cl)sc2cc(S(N)(=O)=O)ccc21 | 8 | 3 | 31* | -16 | i
O=C(Nc1ccc(S(=O)(=O)N2CCOCC2)cc1)c1ccc(Cl)cc1 | 5 | -1 | 22* | 3 | i
COc1ccc([N+](=O)[O-])cc1/C=N/Nc1nc(N2CCCCC2)nc(N2CCCCC2)n1 | 46 | 1 | 29* | 1 | i
COC(=O)C[C@H]1CC[C@H]2[C@H](COc3ccc(NC(=O)c4ccccc4F)cc3C(=O)N2C)O1 | / | / | / | 1 | /
CN(Cc1ccccc1)C(=O)c1ccc2c(c1)OCO2 | -7 | 0 | 0 | -3 | i
O=S1(=O)N[C@H](Cc2ccccc2)COc2cc(N3CCCC3)ccc21 | / | / | / | 3 | /
COc1cc(NS(=O)(=O)c2cc(C(=O)NCCc3ccccn3)ccc2OC)cc(OC)c1 | -6 | -1 | 11* | 3 | i
Clc1ccc(Oc2nc3c(Cl)cccc3s2)cc1Cl | 24 | -1 | -12 | 3 | i
COc1ccccc1-c1ccc2c(c1)C(C)(Cc1cccc(C#N)c1)C(=O)N2 (stereo not given) | 15 | 0 | / | 2 | i
COc1ccccc1NC(=O)/C(=C/c1cccc([N+](=O)[O-])c1)c1ccccc1 | 27 | 0 | 11* | 3 | i
CNc1ccc2c3c(cccc13)C(=O)N(C)C2=O | -161 | 1 | -1 | i | +
COc1cc2c(cc1NC(=O)C(C)Sc1ccc(NC(C)=O)cc1)oc1ccccc12 (stereo not given) | 27 | 7 | 16* | 11 | i
